Laboratory results as given in the supplement of paper PMC13380429.

System: Vero E6 infected with SARS-CoV-2
Assay: inhibition of SARS-CoV-2 cytopathic effect; higher = more antiviral protection, active = above 15
Settings: 48 h

Measured: inhibition of SARS-CoV-2 cytopathic effect

COc1ccc(CCNCc2ccc(OCc3ccc(Cl)nc3)c(OC)c2)cc1OC
inactive: 1 nM -1.43% | 8.33 nM 0.63% | 100 nM -0.05% | 833.33 nM -1.6% | 10000 nM -2.68%

O=c1cc[nH]c(=O)[nH]1 [uracil]
inactive: 1 nM -0.48% | 8.33 nM 2.2% | 100 nM 2.09% | 833.33 nM 1.66% | 10000 nM -2.12%

CC1=C(C(=O)O)N2C(=O)[C@@H](NC(=O)[C@H](N)C3=CCC=CC3)[C@H]2SC1 [cephradine]
inactive: 1 nM 0.46% | 8.33 nM -1.94% | 100 nM -0.29% | 833.33 nM 0.485% | 10000 nM -2.73%

Cc1c(I)c(=O)n(-c2ccccc2)n1C [iodoantipyrine]
inactive: 1 nM -0.48% | 8.33 nM -2.57% | 100 nM -0.75% | 833.33 nM -0.95% | 10000 nM 1.55%

CC(=O)N[C@@H](Cc1c[nH]c2ccccc12)C(=O)OCc1cc(C(F)(F)F)cc(C(F)(F)F)c1
inactive: 1 nM 0.3% | 8.33 nM 1.3% | 100 nM 2.32% | 833.33 nM 1.61% | 10000 nM 4%

Cc1ccc(=O)n(-c2ccccc2)c1 [pirfenidone]
inactive: 1 nM 3.93% | 8.33 nM 6.69% | 100 nM 3.96% | 833.33 nM 3.47% | 10000 nM 5.58%

[I-].[K+] [potassium-iodide]
inactive: 1 nM -3.24% | 8.33 nM -3.7% | 100 nM -1.59% | 833.33 nM 0.38% | 10000 nM -1.54%

CCCCCCCCCC(=O)OCCN1CCN(CCCN2c3ccccc3Sc3ccc(C(F)(F)F)cc32)CC1 [fluphenazine-decanoate]
inactive: 1 nM -6.37% | 8.33 nM -5.38% | 100 nM -8.72% | 833.33 nM -10.3% | 10000 nM -9.75%

CC[C@@H]1/C=C(\C)C[C@H](C)C[C@H](OC)[C@H]2O[C@@](O)(C(=O)C(=O)N3CCCC[C@H]3C(=O)O[C@H](/C(C)=C/[C@@H]3CC[C@@H](O)[C@H](OC)C3)[C@H](C)[C@@H](O)CC1=O)[C@H](C)C[C@@H]2OC [ascomycin]
inactive: 1 nM 1.02% | 8.33 nM 2.65% | 100 nM 2.8% | 833.33 nM 2.76% | 10000 nM 1.33%

O=C(NC1CCNCC1)c1n[nH]cc1NC(=O)c1c(Cl)cccc1Cl
inactive: 1 nM -0.55% | 8.33 nM -2.6% | 100 nM -1.5% | 833.33 nM -1.53% | 10000 nM 2.5%

Nc1ccn([C@H]2CC[C@@H](CO)O2)c(=O)n1 [zalcitabine]
inactive: 1 nM -0.47% | 8.33 nM -1.89% | 100 nM -4.07% | 833.33 nM -2.84% | 10000 nM -0.03%

CN(C)CCc1c[nH]c2ccc(CS(=O)(=O)N3CCCC3)cc12 [almotriptan]
inactive: 1 nM -0.13% | 8.33 nM 1.33% | 100 nM -0.24% | 833.33 nM 0.04% | 10000 nM -2.87%

Clc1ccc(COC(Cn2ccnc2)c2ccc(Cl)cc2Cl)cc1 (stereo not given) [econazole]
inactive: 1 nM 1.49% | 8.33 nM 1.04% | 100 nM 0.94% | 833.33 nM 3.08% | 10000 nM -1.91%

C[C@@H]1CCC[C@H](C)N1NC(=O)c1ccc(Cl)c(S(N)(=O)=O)c1 [clopamide]
inactive: 1 nM -1.53% | 8.33 nM 2.77% | 100 nM 0.22% | 833.33 nM 5.88% | 10000 nM -2.61%

CC(C)C(=O)Oc1ccc(CO)cc1[C@H](CCN(C(C)C)C(C)C)c1ccccc1 [fesoterodine]
inactive: 1 nM -1.73% | 8.33 nM -0.18% | 100 nM -0.25% | 833.33 nM -2.34% | 10000 nM 0.84%

Cc1ccc(C(=O)c2cc(O)c(O)c([N+](=O)[O-])c2)cc1 [tolcapone]
inactive: 1 nM -5.06% | 8.33 nM -3.82% | 100 nM -4.1% | 833.33 nM 0.66% | 10000 nM 1.15%

CC[N+](CC)(CC)CCOc1cccc(OCC[N+](CC)(CC)CC)c1OCC[N+](CC)(CC)CC [gallamine-triethiodide]
inactive: 1 nM 0.22% | 8.33 nM 3.57% | 100 nM 3.37% | 833.33 nM 2.88% | 10000 nM -1.08%

CCN(CC)Cc1nccn1-c1ccc([N+](=O)[O-])cc1C(=O)c1ccccc1Cl [nizofenone]
inactive: 1 nM -1.17% | 8.33 nM 0.76% | 100 nM -0.2% | 833.33 nM 0.15% | 10000 nM 1.83%
